# Reference: ChEMBL document CHEMBL3988442, “University of Dundee, Small-Polar-MMV Screening Library” (2021)
# Target: T1, Aspartate--tRNA(Asp/Asn) ligase (Mycobacterium tuberculosis (strain ATCC 25618 / H37Rv)) (UniProt P9WFW3); also: in the data most compounds retested in dose-response had high values
# T1 sequence (whole entry): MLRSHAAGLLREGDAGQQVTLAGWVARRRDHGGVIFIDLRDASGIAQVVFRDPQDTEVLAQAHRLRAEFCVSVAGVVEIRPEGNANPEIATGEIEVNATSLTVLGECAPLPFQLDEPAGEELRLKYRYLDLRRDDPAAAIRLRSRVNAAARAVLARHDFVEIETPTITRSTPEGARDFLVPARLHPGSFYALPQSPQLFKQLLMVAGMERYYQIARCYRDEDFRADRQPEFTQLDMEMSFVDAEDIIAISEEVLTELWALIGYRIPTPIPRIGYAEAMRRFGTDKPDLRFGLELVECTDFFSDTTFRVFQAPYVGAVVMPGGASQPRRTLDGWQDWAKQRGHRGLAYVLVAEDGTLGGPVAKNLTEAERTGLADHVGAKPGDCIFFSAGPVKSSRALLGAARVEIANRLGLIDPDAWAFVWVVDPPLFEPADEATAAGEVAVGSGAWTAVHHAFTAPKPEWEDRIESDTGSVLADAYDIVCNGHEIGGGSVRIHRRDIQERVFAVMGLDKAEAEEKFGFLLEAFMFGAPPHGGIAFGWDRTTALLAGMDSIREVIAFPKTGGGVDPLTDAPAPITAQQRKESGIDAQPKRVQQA
# Test: Assay for Asp RNA synthetase-1 from Mycobacterium tuberculosis
# Format: functional
# Parameters: scale not given: direction of the effect not stated beside the values
# Conditions: 30 µM
row,SMILES,Percent Effect [%]
1,CCOCC1CN(S(C)(=O)=O)Cc2ncn(CC3CC3)c21 (stereo not given),-0.663
2,Cc1nc(CN(C)C2CCN(Cc3nc4ccccc4s3)C2)no1 (stereo not given),-0.253
3,O=C1C(NS(=O)(=O)c2cc(F)cc(F)c2)CCN1Cc1ccccc1 (stereo not given),-5.71
4,COc1cccc(-c2nc(CNCCn3cccn3)cs2)c1,-2.68
5,c1cnnc(N2CCCC2CNCc2cc[nH]n2)c1 (stereo not given),-3.63
6,CC(c1nc(C2CC2)no1)N1CCN(Cc2ccccc2F)CC1 (stereo not given),-7.52
7,CC(O)CN1CCN(C(=O)c2ccc(Br)o2)CC1 (stereo not given),-2.21
8,Cc1cc(C(=O)NCc2ccnc(N3CCN(C)CC3)c2)c(C)s1,-3.03
9,O=C(NCCn1ccc(-c2ccccn2)n1)c1ccncc1,-6.73
10,C1CC(NCc2nc(C3CC3)no2)CN(Cc2noc(C3CC3)n2)C1 (stereo not given),-2.94
11,Cn1c(CC2CCS(=O)(=O)C2)nnc1SCCOc1cccc(Cl)c1 (stereo not given),2.13
12,Cc1cnn(CC2CN(c3cnc4ccccc4n3)CCO2)c1 (stereo not given),-11.1
13,Cc1cc(C)c(CNC(=O)N2CCCC2c2ccccc2)c(=O)[nH]1 (stereo not given),-3.97
14,COc1cc(CN2CCN(c3cccc(OC)c3)C(=O)C2)cc(OC)c1,-1.98
15,O=C(NCc1nnc2n1CCCCC2)N1CCc2sccc2C1,-4.29
16,COc1cccc(CN2CCC(c3nccn3C(C)C)CC2)c1,1.9
17,CC(CNC(=O)Nc1cn[nH]c1)N1CCc2ccccc2C1 (stereo not given),-0.721
18,O=C(CO)N1CCC(c2cncc(-c3cccc(Cl)c3)n2)CC1,4.78
19,Cc1cc(-c2cnc(NC3CC3)nc2-c2ccc(C)o2)on1,-2.52
20,CC[C@@H]1N(Cc2ccsc2)CCC[C@]12CCC(=O)N2C,-1.82

# Target: Shiga toxin 2 (Escherichia coli O157:H7) (UniProt P09385+P09386)
# Test: E. coli 0.157:H7 Shiga Toxin SOP - stx2 screening assay
# Format: functional
# Parameters: scale not given: direction of the effect not stated beside the values
# Conditions: 30 µM
row,SMILES,Percent Effect [%]
1,Cc1cnc(NC(=O)c2ccc(-n3ncc(C#N)c3N)cc2)s1,-13.3
2,Cc1ncc(C)c(N2CCCC(CO)(Cc3cccc(Cl)c3)C2)n1 (stereo not given),-21.4
3,CCC(=O)Nc1ccc2c(c1)CN(C(=O)c1ccco1)CC2,-43.9
4,Cc1cnn(CC2CN(Cc3nc4ccccc4nc3C)CCO2)c1 (stereo not given),-0.0617
5,Cn1cnnc1C1CCCN(C(=O)NCCNc2ccccn2)C1 (stereo not given),19
6,O=C(c1ccnnc1)N1C[C@@H](OCC2CCCC2)[C@H]2OCCC[C@H]21,-3.97
7,CC(C)n1ccnc1C1CCN(Cc2ccc(Cl)c(F)c2)CC1,-39.8
8,CCN(C(=O)c1ccc(-n2ncc(C#N)c2N)cc1)C1CCCC1,6.02
9,Cc1cnn(CC2CN(CC(=O)NCc3ccccn3)CCO2)c1 (stereo not given),-5.07
10,Cc1nc(C2CCCN(C(=O)c3ccc(N4CCCC4)nc3)C2)no1 (stereo not given),-1.41
11,COC(=O)[C@H](C)NC(=O)c1cc(-c2cccc(Cl)c2)no1,5.33
12,COc1cccc(C(=O)Nc2cc(CC(C)C)nn2C)c1,12
13,CN1CCN(c2cc(CCNC(=O)C3CCC3)nc(C3CC3)n2)CC1,-18.7
14,Cc1nc(C)n(CC2CCCN2Cc2nc(-c3cccs3)no2)n1 (stereo not given),29.7
15,Cc1ccc(CNC(=O)CN2CCCC(Cn3cncn3)C2)s1 (stereo not given),-43.9
16,O=C(CCN1CCCC1=O)NCc1cccnc1Oc1ccccc1,8.3
17,CCCSCC(=O)NS(=O)(=O)c1ccc2c(c1)OCCO2,19.7
18,Cn1ccnc1CN1CCN(c2ccc(C#N)cc2F)CC1,-29.4
19,Cc1ncc(S(C)(=O)=O)c(C2CCCNC2)n1 (stereo not given),-2.77
20,Cn1cnc2c1CCN(Cc1csc(-c3ccsc3)n1)C2,-95.3

row,SMILES,Percent Effect [%]
1,CCOCC1CN(S(C)(=O)=O)Cc2ncn(CC3CC3)c21 (stereo not given),-6.21
2,Cc1nc(CN(C)C2CCN(Cc3nc4ccccc4s3)C2)no1 (stereo not given),0.376
3,O=C1C(NS(=O)(=O)c2cc(F)cc(F)c2)CCN1Cc1ccccc1 (stereo not given),3.9
4,COc1cccc(-c2nc(CNCCn3cccn3)cs2)c1,-60.9
5,c1cnnc(N2CCCC2CNCc2cc[nH]n2)c1 (stereo not given),-20
6,CC(c1nc(C2CC2)no1)N1CCN(Cc2ccccc2F)CC1 (stereo not given),8.03
7,CC(O)CN1CCN(C(=O)c2ccc(Br)o2)CC1 (stereo not given),22.8
8,Cc1cc(C(=O)NCc2ccnc(N3CCN(C)CC3)c2)c(C)s1,-30.4
9,O=C(NCCn1ccc(-c2ccccn2)n1)c1ccncc1,-58.6
10,C1CC(NCc2nc(C3CC3)no2)CN(Cc2noc(C3CC3)n2)C1 (stereo not given),13.3
11,Cn1c(CC2CCS(=O)(=O)C2)nnc1SCCOc1cccc(Cl)c1 (stereo not given),-13
12,Cc1cnn(CC2CN(c3cnc4ccccc4n3)CCO2)c1 (stereo not given),-0.837
13,Cc1cc(C)c(CNC(=O)N2CCCC2c2ccccc2)c(=O)[nH]1 (stereo not given),-21.1
14,COc1cc(CN2CCN(c3cccc(OC)c3)C(=O)C2)cc(OC)c1,-8.17
15,O=C(NCc1nnc2n1CCCCC2)N1CCc2sccc2C1,-45.2
16,COc1cccc(CN2CCC(c3nccn3C(C)C)CC2)c1,-26.4
17,CC(CNC(=O)Nc1cn[nH]c1)N1CCc2ccccc2C1 (stereo not given),21.5
18,O=C(CO)N1CCC(c2cncc(-c3cccc(Cl)c3)n2)CC1,-9.28
19,Cc1cc(-c2cnc(NC3CC3)nc2-c2ccc(C)o2)on1,0.454
20,CC[C@@H]1N(Cc2ccsc2)CCC[C@]12CCC(=O)N2C,5.09
